# Data: paper PMC7862700, “An all-to-all approach to the identification of sequence-specific readers for epigenetic DNA modifications on cytosine”
# Tests used:
# Assay in all cases: DAPPL (digital affinity profiling via proximity ligation, sequencing); 10 mM Tris-HCl pH 7.5, 50 mM NaCl, 1 mM DTT, 4% glycerol, room temperature, 30 min; GST-TFs on glutathione beads, 16-mer random dsDNA library, 0.1% formaldehyde crosslink after washing; high values mean tight binding
# FEV = molecular target: T1, FEV (Homo sapiens, UniProt Q99581 1-238); settings: protein: recombinant; tags: N-terminal GST; dsDNA, one strand shown
# T1 sequence: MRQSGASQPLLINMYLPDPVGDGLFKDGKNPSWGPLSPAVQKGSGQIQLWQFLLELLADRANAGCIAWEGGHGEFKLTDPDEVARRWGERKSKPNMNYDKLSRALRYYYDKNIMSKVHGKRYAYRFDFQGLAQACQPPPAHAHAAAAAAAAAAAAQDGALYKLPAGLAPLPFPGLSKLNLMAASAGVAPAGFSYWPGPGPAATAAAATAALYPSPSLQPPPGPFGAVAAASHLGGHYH
# How it was run: (§1)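 Binding signal is each hexamer's read frequency for a factor divided by its frequency in the tag-only sample. The factors were GST-fused human transcription factors from yeast, captured on glutathione beads, DNA-barcoded and pooled with that sample. Pools were incubated with 200 nmole of a random double-stranded 16-mer DNA library in Tris/NaCl/DTT/glycerol buffer at room temperature for 30 min, then washed, crosslinked with 0.1% formaldehyde, proximity-ligated with BsaI/T4 ligase (1 h, 37 °C), PCR-amplified and sequenced on an Illumina NextSeq500.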
# ETV5 = ETV5 (Homo sapiens, UniProt P41161 1-510); settings: protein: recombinant; tags: N-terminal GST; dsDNA, one strand shown
# How it was run: as §1
# HSF1 = HSF1 (Homo sapiens, UniProt Q00613 1-529); settings: protein: recombinant; tags: N-terminal GST; chain copies: 3; dsDNA, one strand shown
# How it was run: as §1
# SPIC = molecular target: T2, SPIC (Homo sapiens, UniProt Q8N5J4 1-248); settings: protein: recombinant; tags: N-terminal GST; dsDNA, one strand shown
# T2 sequence: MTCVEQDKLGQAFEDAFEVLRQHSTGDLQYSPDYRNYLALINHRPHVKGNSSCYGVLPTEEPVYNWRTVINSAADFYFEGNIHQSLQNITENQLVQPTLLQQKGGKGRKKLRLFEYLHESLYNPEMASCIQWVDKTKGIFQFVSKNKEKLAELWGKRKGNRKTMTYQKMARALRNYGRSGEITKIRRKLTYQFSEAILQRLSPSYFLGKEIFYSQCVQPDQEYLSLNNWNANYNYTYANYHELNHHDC
# How it was run: as §1
# ELF4 = ELF4 (Homo sapiens, UniProt Q99607 1-663); settings: protein: recombinant; tags: N-terminal GST; dsDNA, one strand shown
# How it was run: as §1
# ELK4 = molecular target: T3, ELK4 (Homo sapiens, UniProt P28324-2 1-405); settings: protein: recombinant; tags: N-terminal GST; dsDNA, one strand shown
# T3 sequence: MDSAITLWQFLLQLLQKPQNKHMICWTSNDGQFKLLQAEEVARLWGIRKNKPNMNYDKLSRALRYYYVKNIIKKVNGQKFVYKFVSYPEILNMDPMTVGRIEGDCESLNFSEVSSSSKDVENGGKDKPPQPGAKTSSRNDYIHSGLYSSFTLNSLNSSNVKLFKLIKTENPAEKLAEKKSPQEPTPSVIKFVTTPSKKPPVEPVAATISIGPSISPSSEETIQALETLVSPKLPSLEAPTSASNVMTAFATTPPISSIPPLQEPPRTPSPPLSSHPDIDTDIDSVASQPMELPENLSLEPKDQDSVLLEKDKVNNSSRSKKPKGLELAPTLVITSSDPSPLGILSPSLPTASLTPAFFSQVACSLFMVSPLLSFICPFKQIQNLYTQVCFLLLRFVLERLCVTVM
# How it was run: as §1
# ETV2 = molecular target: T4, ETV2 (Homo sapiens, UniProt O00321 1-342); settings: protein: recombinant; tags: N-terminal GST; dsDNA, one strand shown
# T4 sequence: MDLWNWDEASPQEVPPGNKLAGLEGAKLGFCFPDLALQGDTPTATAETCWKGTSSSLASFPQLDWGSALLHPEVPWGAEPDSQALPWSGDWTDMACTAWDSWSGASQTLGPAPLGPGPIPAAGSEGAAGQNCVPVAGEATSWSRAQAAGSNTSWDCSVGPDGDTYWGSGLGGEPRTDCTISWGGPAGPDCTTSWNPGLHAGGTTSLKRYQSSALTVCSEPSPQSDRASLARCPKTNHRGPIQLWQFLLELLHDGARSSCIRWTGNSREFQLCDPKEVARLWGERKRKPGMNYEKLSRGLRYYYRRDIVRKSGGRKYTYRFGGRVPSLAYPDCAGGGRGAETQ
# How it was run: as §1
# ELF3 = molecular target: T5, ELF3 (Homo sapiens, UniProt P78545 1-371); settings: protein: recombinant; tags: N-terminal GST; dsDNA, one strand shown
# T5 sequence: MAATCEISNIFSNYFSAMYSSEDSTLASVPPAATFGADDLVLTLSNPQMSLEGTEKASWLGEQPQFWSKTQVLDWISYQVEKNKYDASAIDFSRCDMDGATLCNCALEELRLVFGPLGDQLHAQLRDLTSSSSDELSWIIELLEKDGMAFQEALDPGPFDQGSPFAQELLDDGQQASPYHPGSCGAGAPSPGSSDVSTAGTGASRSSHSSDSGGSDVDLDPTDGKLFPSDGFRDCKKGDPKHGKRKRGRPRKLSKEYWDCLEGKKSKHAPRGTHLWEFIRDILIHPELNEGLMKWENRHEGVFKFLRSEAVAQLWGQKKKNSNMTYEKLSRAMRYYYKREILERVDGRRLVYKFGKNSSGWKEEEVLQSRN
# How it was run: as §1
# CRX = CRX (Homo sapiens, UniProt O43186 1-299); settings: protein: recombinant; tags: N-terminal GST; dsDNA, one strand shown
# How it was run: as §1
# ETV1 = ETV1 (Homo sapiens, UniProt P50549 1-477); settings: protein: recombinant; tags: N-terminal GST; dsDNA, one strand shown
# How it was run: as §1
# ERF = molecular target: T6, ERF (Homo sapiens, UniProt P50548 1-548); settings: protein: recombinant; tags: N-terminal GST; dsDNA, one strand shown
# T6 sequence: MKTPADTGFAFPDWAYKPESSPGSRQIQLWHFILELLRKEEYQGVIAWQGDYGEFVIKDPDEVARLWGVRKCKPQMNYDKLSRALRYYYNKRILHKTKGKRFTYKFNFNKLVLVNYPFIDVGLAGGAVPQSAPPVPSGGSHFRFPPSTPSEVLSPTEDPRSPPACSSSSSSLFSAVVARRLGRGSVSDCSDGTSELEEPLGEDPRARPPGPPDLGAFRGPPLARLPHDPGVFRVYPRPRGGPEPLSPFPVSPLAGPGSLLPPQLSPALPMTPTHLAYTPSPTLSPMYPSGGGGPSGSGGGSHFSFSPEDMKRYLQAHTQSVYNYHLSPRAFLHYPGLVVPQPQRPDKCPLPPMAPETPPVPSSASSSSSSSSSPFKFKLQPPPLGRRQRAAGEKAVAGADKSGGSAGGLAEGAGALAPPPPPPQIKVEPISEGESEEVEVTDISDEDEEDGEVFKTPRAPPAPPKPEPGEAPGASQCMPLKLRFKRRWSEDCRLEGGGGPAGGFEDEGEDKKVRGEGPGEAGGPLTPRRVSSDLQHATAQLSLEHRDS
# How it was run: as §1
# ETV3L = molecular target: T7, ETV3L (Homo sapiens, UniProt Q6ZN32 1-361); settings: protein: recombinant; tags: N-terminal GST; dsDNA, one strand shown
# T7 sequence: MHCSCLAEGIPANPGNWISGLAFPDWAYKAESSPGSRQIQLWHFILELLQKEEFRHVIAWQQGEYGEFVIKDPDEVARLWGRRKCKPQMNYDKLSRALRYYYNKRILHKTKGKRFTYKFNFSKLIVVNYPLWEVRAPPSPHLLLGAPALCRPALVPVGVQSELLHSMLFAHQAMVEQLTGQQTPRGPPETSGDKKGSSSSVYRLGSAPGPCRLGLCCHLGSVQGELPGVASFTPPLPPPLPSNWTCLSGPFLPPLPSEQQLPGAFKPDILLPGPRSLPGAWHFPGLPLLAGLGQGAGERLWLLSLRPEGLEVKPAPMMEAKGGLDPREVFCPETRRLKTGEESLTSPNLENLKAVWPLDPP
# How it was run: as §1
# ETS2 = molecular target: T8, ETS2 (Homo sapiens, UniProt P15036 1-469); settings: protein: recombinant; tags: N-terminal GST; dsDNA, one strand shown
# T8 sequence: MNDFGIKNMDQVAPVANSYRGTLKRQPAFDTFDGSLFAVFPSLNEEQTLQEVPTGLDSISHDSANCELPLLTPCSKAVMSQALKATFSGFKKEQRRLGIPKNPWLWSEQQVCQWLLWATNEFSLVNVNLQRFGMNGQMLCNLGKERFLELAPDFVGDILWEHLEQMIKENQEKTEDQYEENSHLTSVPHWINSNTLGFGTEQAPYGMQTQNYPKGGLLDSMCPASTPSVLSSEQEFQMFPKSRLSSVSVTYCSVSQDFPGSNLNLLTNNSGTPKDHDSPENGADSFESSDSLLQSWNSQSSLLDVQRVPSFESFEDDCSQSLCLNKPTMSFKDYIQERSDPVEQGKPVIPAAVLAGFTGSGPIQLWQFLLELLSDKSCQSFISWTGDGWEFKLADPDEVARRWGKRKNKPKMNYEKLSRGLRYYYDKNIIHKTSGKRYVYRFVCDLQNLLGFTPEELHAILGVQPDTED
# How it was run: as §1
# SPDEF = molecular target: T9, SPDEF (Homo sapiens, UniProt O95238 1-335); settings: protein: recombinant; tags: N-terminal GST; dsDNA, one strand shown
# T9 sequence: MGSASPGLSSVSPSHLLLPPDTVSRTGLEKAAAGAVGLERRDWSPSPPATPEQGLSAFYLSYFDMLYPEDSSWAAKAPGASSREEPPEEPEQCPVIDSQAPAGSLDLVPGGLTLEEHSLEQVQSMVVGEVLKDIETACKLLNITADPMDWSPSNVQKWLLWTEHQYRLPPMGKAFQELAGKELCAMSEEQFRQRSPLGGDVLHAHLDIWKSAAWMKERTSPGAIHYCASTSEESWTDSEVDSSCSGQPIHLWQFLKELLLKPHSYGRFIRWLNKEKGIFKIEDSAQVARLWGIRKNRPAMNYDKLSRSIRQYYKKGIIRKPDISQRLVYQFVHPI
# How it was run: as §1
# ETV7 = molecular target: T10, ETV7 (Homo sapiens, UniProt Q9Y603 1-341); settings: protein: recombinant; tags: N-terminal GST; dsDNA, one strand shown
# T10 sequence: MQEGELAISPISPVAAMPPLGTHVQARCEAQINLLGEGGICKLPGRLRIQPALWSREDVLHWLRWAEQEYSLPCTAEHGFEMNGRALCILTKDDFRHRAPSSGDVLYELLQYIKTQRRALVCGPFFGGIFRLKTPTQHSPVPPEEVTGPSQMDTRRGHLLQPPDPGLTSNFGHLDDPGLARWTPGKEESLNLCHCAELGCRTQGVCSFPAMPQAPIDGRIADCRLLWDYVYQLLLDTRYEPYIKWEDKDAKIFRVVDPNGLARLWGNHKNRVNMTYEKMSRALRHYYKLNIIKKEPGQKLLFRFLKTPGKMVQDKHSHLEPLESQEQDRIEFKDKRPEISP
# How it was run: as §1
# ELF5 = molecular target: T11, ELF5 (Homo sapiens, UniProt Q9UKW6-2 1-255); settings: protein: recombinant; tags: N-terminal GST; dsDNA, one strand shown
# T11 sequence: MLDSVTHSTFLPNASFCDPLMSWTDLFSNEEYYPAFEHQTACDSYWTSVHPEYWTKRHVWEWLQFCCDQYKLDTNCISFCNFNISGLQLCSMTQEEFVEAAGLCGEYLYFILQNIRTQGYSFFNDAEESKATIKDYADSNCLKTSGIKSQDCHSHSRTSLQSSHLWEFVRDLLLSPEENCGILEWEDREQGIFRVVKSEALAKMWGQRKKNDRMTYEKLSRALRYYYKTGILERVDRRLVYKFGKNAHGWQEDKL
# How it was run: as §1
# ETV3 = molecular target: T12, ETV3 (Homo sapiens, UniProt P41162-2 1-143); settings: protein: recombinant; tags: N-terminal GST; dsDNA, one strand shown
# T12 sequence: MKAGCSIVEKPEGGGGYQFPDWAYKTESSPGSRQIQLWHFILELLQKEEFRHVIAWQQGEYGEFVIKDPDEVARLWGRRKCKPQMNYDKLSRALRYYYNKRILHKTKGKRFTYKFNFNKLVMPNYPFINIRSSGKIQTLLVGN
# How it was run: as §1
# ETV6 = ETV6 (Homo sapiens, UniProt P41212 1-452); settings: protein: recombinant; tags: N-terminal GST; dsDNA, one strand shown
# How it was run: as §1
# Chain of ETV5 (P41161 whole entry): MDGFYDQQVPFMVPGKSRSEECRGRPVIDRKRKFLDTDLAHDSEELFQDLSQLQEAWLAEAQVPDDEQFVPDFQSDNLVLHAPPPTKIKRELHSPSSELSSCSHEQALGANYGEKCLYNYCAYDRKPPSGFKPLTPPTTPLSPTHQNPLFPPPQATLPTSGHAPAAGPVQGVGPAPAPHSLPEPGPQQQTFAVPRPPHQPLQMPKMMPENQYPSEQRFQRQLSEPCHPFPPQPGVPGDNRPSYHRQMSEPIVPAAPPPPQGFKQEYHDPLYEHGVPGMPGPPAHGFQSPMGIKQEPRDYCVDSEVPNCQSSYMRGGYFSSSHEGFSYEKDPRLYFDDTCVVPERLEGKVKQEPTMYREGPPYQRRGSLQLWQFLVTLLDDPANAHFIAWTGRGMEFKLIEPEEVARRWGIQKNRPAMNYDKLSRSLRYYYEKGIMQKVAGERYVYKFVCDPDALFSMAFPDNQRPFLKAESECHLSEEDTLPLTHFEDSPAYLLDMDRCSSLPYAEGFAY
# Chain of ETV6 (P41212 whole entry): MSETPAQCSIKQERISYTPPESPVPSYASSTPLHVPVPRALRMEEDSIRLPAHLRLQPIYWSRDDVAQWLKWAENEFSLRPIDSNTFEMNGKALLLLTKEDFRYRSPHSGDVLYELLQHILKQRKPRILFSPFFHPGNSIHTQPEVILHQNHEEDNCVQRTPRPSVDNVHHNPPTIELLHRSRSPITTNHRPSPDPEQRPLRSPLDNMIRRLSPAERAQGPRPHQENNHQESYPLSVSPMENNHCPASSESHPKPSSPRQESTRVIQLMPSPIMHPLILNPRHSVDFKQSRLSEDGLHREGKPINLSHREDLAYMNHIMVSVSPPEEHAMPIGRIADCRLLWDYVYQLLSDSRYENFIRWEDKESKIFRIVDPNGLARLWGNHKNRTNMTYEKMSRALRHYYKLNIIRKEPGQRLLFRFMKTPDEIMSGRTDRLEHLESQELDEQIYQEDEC
# Chain of CRX (O43186 whole entry): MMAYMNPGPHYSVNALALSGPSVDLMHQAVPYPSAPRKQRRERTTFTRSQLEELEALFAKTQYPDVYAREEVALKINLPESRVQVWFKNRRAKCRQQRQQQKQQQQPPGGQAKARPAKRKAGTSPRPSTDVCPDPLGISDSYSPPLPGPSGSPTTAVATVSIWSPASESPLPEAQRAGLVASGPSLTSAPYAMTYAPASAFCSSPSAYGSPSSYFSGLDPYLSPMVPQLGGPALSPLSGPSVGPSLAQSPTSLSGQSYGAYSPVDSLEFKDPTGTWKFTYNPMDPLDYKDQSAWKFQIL
# Chain of HSF1 (Q00613 whole entry): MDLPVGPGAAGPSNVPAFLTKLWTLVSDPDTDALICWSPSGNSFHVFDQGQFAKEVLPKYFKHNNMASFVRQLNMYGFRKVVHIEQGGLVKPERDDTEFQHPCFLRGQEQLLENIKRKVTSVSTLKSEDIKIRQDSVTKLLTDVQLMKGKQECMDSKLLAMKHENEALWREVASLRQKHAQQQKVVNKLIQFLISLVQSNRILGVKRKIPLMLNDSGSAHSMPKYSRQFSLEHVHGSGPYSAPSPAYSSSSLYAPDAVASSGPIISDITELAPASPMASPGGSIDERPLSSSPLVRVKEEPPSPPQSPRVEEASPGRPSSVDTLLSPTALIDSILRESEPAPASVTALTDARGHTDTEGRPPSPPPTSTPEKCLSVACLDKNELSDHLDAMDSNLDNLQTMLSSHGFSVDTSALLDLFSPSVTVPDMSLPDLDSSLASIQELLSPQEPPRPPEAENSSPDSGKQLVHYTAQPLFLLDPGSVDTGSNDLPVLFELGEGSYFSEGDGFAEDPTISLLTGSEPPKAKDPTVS
# Chain of ELF4 (Q99607 whole entry): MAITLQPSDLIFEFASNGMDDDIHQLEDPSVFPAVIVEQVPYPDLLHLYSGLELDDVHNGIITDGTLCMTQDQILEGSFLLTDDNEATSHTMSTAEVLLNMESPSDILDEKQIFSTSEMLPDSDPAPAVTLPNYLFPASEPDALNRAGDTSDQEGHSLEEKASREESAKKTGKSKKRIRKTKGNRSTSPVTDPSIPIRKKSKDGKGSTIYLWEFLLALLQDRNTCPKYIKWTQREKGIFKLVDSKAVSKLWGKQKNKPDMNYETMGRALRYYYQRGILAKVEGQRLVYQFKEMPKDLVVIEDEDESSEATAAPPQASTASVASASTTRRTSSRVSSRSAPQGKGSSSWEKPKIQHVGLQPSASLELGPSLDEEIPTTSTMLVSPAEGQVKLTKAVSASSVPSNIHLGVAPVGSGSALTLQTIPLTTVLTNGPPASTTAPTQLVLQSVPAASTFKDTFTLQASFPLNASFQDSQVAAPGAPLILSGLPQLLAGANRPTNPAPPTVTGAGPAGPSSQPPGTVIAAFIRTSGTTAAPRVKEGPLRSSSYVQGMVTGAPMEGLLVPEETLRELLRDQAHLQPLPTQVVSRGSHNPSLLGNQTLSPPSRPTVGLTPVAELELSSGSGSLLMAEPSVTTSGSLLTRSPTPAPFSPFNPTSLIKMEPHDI
# Chain of ETV1 (P50549 whole entry): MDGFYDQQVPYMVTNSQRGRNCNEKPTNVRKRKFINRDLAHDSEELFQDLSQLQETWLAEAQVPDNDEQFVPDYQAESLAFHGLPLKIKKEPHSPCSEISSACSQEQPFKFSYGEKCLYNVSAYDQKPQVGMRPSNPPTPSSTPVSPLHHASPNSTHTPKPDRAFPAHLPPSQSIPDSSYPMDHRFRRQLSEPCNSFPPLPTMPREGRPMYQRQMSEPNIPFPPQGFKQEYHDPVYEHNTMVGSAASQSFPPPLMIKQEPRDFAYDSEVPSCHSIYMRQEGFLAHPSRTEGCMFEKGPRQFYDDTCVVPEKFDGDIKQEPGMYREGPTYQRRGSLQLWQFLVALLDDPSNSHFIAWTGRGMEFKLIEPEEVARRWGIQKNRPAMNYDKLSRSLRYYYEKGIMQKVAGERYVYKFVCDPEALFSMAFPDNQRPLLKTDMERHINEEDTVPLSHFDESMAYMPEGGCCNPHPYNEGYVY
sequence,measurement,setting,value
CCGTTC,binding signal,FEV,"1.48 fold enrichment (6-mer frequency, TF over GST control)"
same,binding signal,ETV5,"1.43 fold enrichment (6-mer frequency, TF over GST control)"
same,binding signal,HSF1,"1.18 fold enrichment (6-mer frequency, TF over GST control)"
same,binding signal,SPIC,"1.32 fold enrichment (6-mer frequency, TF over GST control)"
same,binding signal,ELF4,"1.37 fold enrichment (6-mer frequency, TF over GST control)"
same,binding signal,ELK4,"1.23 fold enrichment (6-mer frequency, TF over GST control)"
same,binding signal,ETV2,"1.4 fold enrichment (6-mer frequency, TF over GST control)"
same,binding signal,ELF3,"1.36 fold enrichment (6-mer frequency, TF over GST control)"
same,binding signal,CRX,"1.11 fold enrichment (6-mer frequency, TF over GST control)"
same,binding signal,ETV1,"1.27 fold enrichment (6-mer frequency, TF over GST control)"
same,binding signal,ERF,"1.61 fold enrichment (6-mer frequency, TF over GST control)"
same,binding signal,ETV3L,"1.44 fold enrichment (6-mer frequency, TF over GST control)"
same,binding signal,ETS2,"1.36 fold enrichment (6-mer frequency, TF over GST control)"
same,binding signal,SPDEF,"1.41 fold enrichment (6-mer frequency, TF over GST control)"
same,binding signal,ETV7,"1.32 fold enrichment (6-mer frequency, TF over GST control)"
same,binding signal,ELF5,"1.56 fold enrichment (6-mer frequency, TF over GST control)"
same,binding signal,ETV3,"1.38 fold enrichment (6-mer frequency, TF over GST control)"
same,binding signal,ETV6,"1.37 fold enrichment (6-mer frequency, TF over GST control)"
